Inconclusive results are not listed. Entries that show only a call come without a potency. Activity calls are given as the source filed them. Calls come from the whole dose curve; as a rule, active = well fitted curve in the direction sought with a large enough effect; inconclusive = small, poorly fitted or top-dose-only effect, or another doubt; inactive = no such curve, though single readings can be large or run the other way. Residues, ends and D or L forms follow the SMILES beside them. *: point of attachment. Cbz = O=C(OCc1ccccc1)*
Tests used:
[1] = biological target: T1, Hexokinase-4 (Homo sapiens) + Glucokinase regulatory protein (Homo sapiens) (UniProt P35557+Q14397); assay: qHTS assay for inhibitors of recombinant human GCK-GKRP interaction: Diaphorase-coupled assay (AID 743205); note: potency is the fitted concentration of half-maximal effect
T1 sequence (P35557 whole entry, looked up): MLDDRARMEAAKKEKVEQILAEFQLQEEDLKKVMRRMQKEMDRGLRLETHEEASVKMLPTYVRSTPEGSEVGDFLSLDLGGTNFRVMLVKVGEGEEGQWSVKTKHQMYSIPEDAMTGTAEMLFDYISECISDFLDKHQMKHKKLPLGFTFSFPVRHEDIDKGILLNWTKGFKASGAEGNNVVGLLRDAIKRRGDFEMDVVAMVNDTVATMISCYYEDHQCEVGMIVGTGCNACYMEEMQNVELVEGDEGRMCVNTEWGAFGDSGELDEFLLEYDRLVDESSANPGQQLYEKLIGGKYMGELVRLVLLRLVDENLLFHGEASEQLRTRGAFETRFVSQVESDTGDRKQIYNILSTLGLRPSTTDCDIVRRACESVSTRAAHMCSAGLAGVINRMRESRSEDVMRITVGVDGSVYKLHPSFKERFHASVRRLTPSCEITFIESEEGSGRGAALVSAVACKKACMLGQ
T1 sequence (Q14397 whole entry, looked up): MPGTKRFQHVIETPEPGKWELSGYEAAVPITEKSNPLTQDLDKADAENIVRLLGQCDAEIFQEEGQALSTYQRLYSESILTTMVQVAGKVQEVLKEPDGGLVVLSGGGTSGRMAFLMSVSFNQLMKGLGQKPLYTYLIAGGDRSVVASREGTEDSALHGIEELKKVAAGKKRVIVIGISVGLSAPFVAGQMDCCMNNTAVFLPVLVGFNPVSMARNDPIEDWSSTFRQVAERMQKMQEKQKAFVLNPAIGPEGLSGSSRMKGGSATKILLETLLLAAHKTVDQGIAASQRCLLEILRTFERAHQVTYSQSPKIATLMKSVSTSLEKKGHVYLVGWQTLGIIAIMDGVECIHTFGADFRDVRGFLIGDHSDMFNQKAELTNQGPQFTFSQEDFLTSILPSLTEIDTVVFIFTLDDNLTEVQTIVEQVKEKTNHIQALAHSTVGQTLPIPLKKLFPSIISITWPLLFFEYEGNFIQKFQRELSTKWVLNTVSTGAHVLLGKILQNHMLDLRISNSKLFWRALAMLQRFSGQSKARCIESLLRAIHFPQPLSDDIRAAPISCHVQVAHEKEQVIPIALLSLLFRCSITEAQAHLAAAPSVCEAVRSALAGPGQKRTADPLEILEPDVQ
Method in brief: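 Compounds pre-incubated 20 min with substrate, then 10 nM GST-GCK with 10 nM FLAG-GKRP added. GCK activity coupled via G6PDH and diaphorase to resorufin (5 mM glucose, 0.4 mM ATP, 0.15 mM NADP+, pH 7.6), read kinetically over 30 minutes at Ex 525/Em 590 nm.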

[2] = biological target: T1, Hexokinase-4 (Homo sapiens) + Glucokinase regulatory protein (Homo sapiens); assay: qHTS assay for inhibitors of recombinant human GCK-GKRP interaction: ADP-Glo assay (AID 743206); note: potency is the fitted concentration of half-maximal effect
Method in brief: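 GST-GCK and FLAG-GKRP (15 nM each in the dispensed mix, with 2 uM S6P) react with 0.4 mM ATP and 5 mM glucose (final) in Hepes pH 7.6 for 60 min at room temperature. ADP is measured by ADP-Glo luminescence.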

[3] = biological target: T1, Hexokinase-4 (Homo sapiens) + Glucokinase regulatory protein (Homo sapiens); assay: qHTS assay for inhibitors of recombinant human GCK-GKRP interaction: HTRF assay (AID 743207); note: potency is the fitted concentration of half-maximal effect
Method in brief: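 HTRF binding of 5 nM GST-GCK and 5 nM FLAG-GKRP with 2 uM S6P in pH 7.1 Hepes buffer (MgCl2, KCl, DTT, Tween 20, BSA). Anti-FLAG XL665 and anti-GST donor added, 60 min at room temperature; 665/615 nm read, normalized to with- and without-GCK controls.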

[4] = qHTS Assay for Identifying Gametocytocidal Compounds (AID 743244);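 note: actives lower the fluorescent signal which means gametocytes are killed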; conditions: P. falciparum 3D7 stage III-V gametocytes, alamarBlue, 72 h; max response: hits give low values
Method in brief: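 Viability read-out was resazurin reduction (alamarBlue, 24 h) measured at Ex 525/Em 598 nm. Beforehand, late-stage (III-V) 3D7 P. falciparum gametocytes at 20,000 cells/well were incubated with compound 72 h at 37C under 5% CO2.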

| SMILES | Potency [1] | Potency [2] | Potency [3] | max response [4] |
| --- | --- | --- | --- | --- |
| O=C(O)c1cc(=O)cc(C(=O)O)[nH]1 | inactive | inactive | inactive |  |
| O=c1cc(O)cc(/C=C/c2ccc(O)c(O)c2)o1 | inactive | inactive | inactive |  |
| C=CCN1CCc2cc(O)c(O)cc2C(c2ccccc2)C1 (stereo not given) | inactive | inactive | inactive |  |
| CCCCCCCC/C=C\CCCCCCCC(=O)NCCc1ccc(O)c(O)c1 | inactive | inactive | inactive |  |
| Oc1cc(O)c2c(c1)O[C@H](c1ccc(O)c(O)c1)[C@@H](O)C2 | inactive | inactive | inactive |  |
| NC(=Nc1ccccc1)NC(=O)c1nc(Cl)c(N)nc1N | inactive | inactive | inactive |  |
| COc1cc([C@@H]2c3cc4c(cc3[C@H](O)C3COC(=O)[C@@H]32)OCO4)cc(OC)c1OC (stereo not given in full) | inactive | inactive | inactive |  |
| CCN(c1nc(N)c(C(=O)N=C(N)N)nc1Cl)C(C)C | inactive | inactive | inactive |  |
| Nc1ccc(-c2nc3ccc(-c4nc5ccc(N)cc5[nH]4)cc3[nH]2)cc1 | inactive | inactive |  |  |
| CC1C(=O)N(C)C(=O)c2nc[nH]c21 (stereo not given) | inactive | inactive | inactive |  |
| N=C(N)SCCc1cnc[nH]1 | inactive | inactive | inactive |  |
| O=C(N[C@@H](Cc1ccccc1)C(=O)CCl)OCc1ccccc1 | inactive | inactive | inactive |  |
| O=c1[nH]c(=O)c2nc3ccccc3nc2[nH]1 | inactive | inactive | inactive |  |
| Cc1nc(N=Nc2cc(S(=O)(=O)O)c3cc([N+](=O)[O-])cc(S(=O)(=O)O)c3c2)c(COP(=O)(O)O)c(C=O)c1O | inactive |  |  |  |
| O=S(=O)(c1cccc2c(Cl)cccc12)N1CCCNCC1 | inactive | inactive | inactive |  |
| Oc1cc2c(cc1O)C(c1ccccc1)CNCC2 (stereo not given) | inactive | inactive | inactive |  |
| CNC(=O)c1cc2c(cn1)[nH]c1ccccc12 | inactive | inactive | inactive |  |
| CCC1(O)CC2CN(CCc3c([nH]c4ccccc34)[C@@](C(=O)OC)(c3cc4c(cc3OC)N(C)C3[C@]45CCN4CC=C[C@@](CC)([C@@H](OC(C)=O)[C@]3(O)C(=O)OC)[C@H]45)C2)C1 (stereo not given in full) | inactive | inactive | inactive |  |
| O=[N+]([O-])c1cccc2c(Br)[nH]nc12 | inactive | inactive | inactive |  |
| NC[C@@H]1O[C@H](c2ccccc2)Cc2c1ccc(O)c2O | inactive | inactive | inactive |  |
| O=C(O)C1CCNCC1 | inactive | inactive | inactive |  |

| SMILES | Potency [1] | Potency [2] | Potency [3] | max response [4] |
| --- | --- | --- | --- | --- |
| C=C1C[C@@]23CC[C@H]4[C@@](C)(CCC[C@@]4(C)C(=O)O)[C@@H]2CC[C@]1(O)C3 | inactive | inactive | inactive |  |
| O=C(O)C1=CCNCC1 | inactive | inactive |  |  |
| COCc1nc2c([nH]1)c(=O)n(C)c(=O)n2CC(C)C | inactive | inactive | inactive |  |
| C[C@](Cc1ccc(O)c(O)c1)(NN)C(=O)O | inactive | inactive | inactive |  |
| N[C@H](C(=O)O)[C@H](Cc1ccccc1)C(=O)O | inactive | inactive | inactive |  |
| O=C(O)C1CN(CCCP(=O)(O)O)CCN1 (stereo not given) | inactive | inactive | inactive |  |
| C=CCN1CCc2c(cc(O)c(O)c2Cl)C(c2ccccc2)C1 (stereo not given) | inactive | inactive | inactive |  |
| NC1CCN(O)C1=O (stereo not given) | inactive | inactive | inactive |  |
| CC(N)(C(=O)O)c1ccc(C(=O)O)cc1 (stereo not given) | inactive | inactive | inactive |  |
| Nc1nc2ccc(Cl)cc2c2nc(-c3ccco3)nn12 | inactive | inactive | inactive |  |
| CC[n+]1c(/C=C/C=C2/N(C)c3ccccc3C2(C)C)sc2ccccc21 | inactive | inactive |  |  |
| N[C@@H](Cc1c[nH]c2ccccc12)C(=O)O | inactive | inactive | inactive |  |
| Cc1cccc(C2CN(C)CCc3c2cc(O)c(O)c3Cl)c1 (stereo not given) | inactive | inactive | inactive |  |
| CN1CCCC1CCOC(C)(c1ccccc1)c1ccc(Cl)cc1 (stereo not given) | inactive | inactive | inactive |  |
| O=C(O)C1=CC(=C(c2ccc(O)c(C(=O)O)c2)c2ccc(O)c(C(=O)O)c2)C=CC1=O | 25.1 µM (active) | 4.47 µM (active) | 2.51 µM (active) |  |
| O=c1[nH]c2cc(Cl)ccc2c(O)c1-c1ccc(Oc2ccccc2)cc1 | inactive | inactive | inactive |  |
| N#Cc1cc([N+](=O)[O-])c2sc(C(N)=O)[n+]([O-])c2c1 | inactive | inactive | inactive |  |
| N[C@@H](CS(=O)O)C(=O)O | inactive | inactive | inactive |  |
| COc1ccc(-c2ccc(N)[n+](CCCC(=O)O)n2)cc1 | inactive | inactive | inactive |  |
| O=C(O)c1cc2cc(F)ccc2[nH]1 | inactive | inactive | inactive | 5.51% (inactive) |
| C#CCn1c(=O)c2c(ncn2C)n(C)c1=O | inactive | inactive | inactive |  |

| SMILES | Potency [1] | Potency [2] | Potency [3] | max response [4] |
| --- | --- | --- | --- | --- |
| O=C(O)Cc1ccc(O)c(O)c1 | inactive | inactive | inactive |  |
| C=C1C[C@@]23CC[C@H]4[C@@](C)(CCC[C@@]4(C)C(=O)OC4OC(CO)C(O)C(O)C4O)[C@@H]2CC[C@]1(OC1OC(CO)C(O)C(O)C1OC1OC(CO)C(O)C(O)C1O)C3 (stereo not given in full) | inactive | inactive | inactive |  |
| Cc1ccccc1/C=C/C1=NCCN1 | inactive | inactive | inactive |  |
| COc1ccc2c(c1)CCC1C2CC[C@@]2(C)C1CC[C@@H]2NCCCCCCN1C(=O)C=CC1=O (stereo not given in full) | inactive | inactive | inactive |  |
| NCCNS(=O)(=O)c1cccc2c(Cl)cccc12 | inactive | inactive | inactive |  |
| OC1(c2ccc(Cl)cc2)CCN(Cc2c[nH]c3ccccc23)CC1 | inactive | inactive | inactive |  |
| CCCCCCCCCCC(C)(C)C(=O)Nc1c(OC)cc(OC)cc1OC | inactive | inactive | inactive | -6% (inactive) |
| CCCn1c(=O)c2c(ncn2C)n(CCC)c1=O | inactive | inactive | inactive | 12.3% (inactive) |
| CN(C)C(=O)/N=N/C(=O)N(C)C | inactive | inactive | inactive | -1.96% (inactive) |
| Cc1nc2c(OCc3ccccc3)cccn2c1CC#N | inactive | inactive | inactive | 18.4% (inactive) |
| N[C@H](C(=O)O)c1cc(O)cc(O)c1 | inactive | inactive | inactive |  |
| CN1Cc2sccc2C(c2ccc(O)c(O)c2)C1 (stereo not given) | inactive | inactive | inactive |  |
| COc1cc(CNC(=O)CCCCCCC(C)C)ccc1O | inactive | inactive | inactive |  |
| COc1ccccc1N1CCN(CCCCN2C(=O)c3ccccc3C2=O)CC1 | inactive | inactive | inactive |  |
| NC(=O)CNCCC(c1ccccc1)c1ccccc1 | inactive | inactive | inactive |  |
| c1ccc(CN2CCC3(CCCc4ccccc43)CC2)cc1 | inactive | inactive | inactive |  |
| COc1ccc(NC(=O)c2ccc(-c3ccc(-c4noc(C)n4)cc3C)cc2)cc1N1CCN(C)CC1 | inactive | inactive | inactive |  |
| COc1cc(C(O)CO)ccc1O (stereo not given) | inactive | inactive | inactive |  |
| O=c1onc2n1-c1cc(Br)ccc1OC2 | inactive | inactive | inactive | 20.4% (inactive) |
| O=c1onc2cnc3ccccc3n12 | inactive | inactive | inactive |  |
| Nc1ccc2c3c(cccc13)C(=O)NC2=O | inactive | inactive | inactive |  |

| SMILES | Potency [1] | Potency [2] | Potency [3] | max response [4] |
| --- | --- | --- | --- | --- |
| S=C(S)N1CCCC1 | inactive | inactive | inactive |  |
| O=c1ccn([C@@H]2O[C@H](COP(=O)(O)OP(=O)(O)O)[C@@H](O)[C@H]2O)c(=O)[nH]1 | inactive | inactive | inactive |  |
| CCCCCCCCCCCCCCC[C@H](O)[C@H](N)CO | inactive | inactive | inactive |  |
| COc1cc(CC(=O)O)ccc1O | inactive | inactive | inactive |  |
| CCC1(O)CC2CN(CCc3c([nH]c4ccccc34)[C@@](C(=O)OC)(c3cc4c(cc3OC)N(C=O)C3[C@]45CCN4CC=C[C@@](CC)([C@@H](OC(C)=O)[C@]3(O)C(=O)OC)[C@H]45)C2)C1 (stereo not given in full) | inactive | inactive | inactive |  |
| O=C(O)[C@H]1NCCC[C@H]1C(=O)O | inactive | inactive | inactive |  |
| O=C1Nc2ccc(I)cc2/C1=C/c1cc(Br)c(O)c(Br)c1 | inactive | inactive | inactive | -8.13% (inactive) |
| CC(C)(CO)Cc1cc(C(C)(C)C)c(O)c(C(C)(C)C)c1 | inactive | inactive | inactive | 9.64% (inactive) |
| c1ccc(C2CN3CCSC3=N2)cc1 (stereo not given) | inactive | inactive | inactive |  |
| CC(C)[C@H](NC(=O)OCc1ccccc1)C(=O)N[C@H](C=O)Cc1ccccc1 (Cbz-Val-Phe-aldehyde) | inactive | inactive | inactive | 7.9% (inactive) |
| CN(C)CCCc1cc(C(=O)Nc2ccc(-c3ccncc3)cc2)ccc1O | inactive | inactive | inactive |  |
| CC(C)NC[C@H](O)COc1cccc2ccccc12 | inactive | inactive | inactive |  |
| CCCCOC(=O)NS(=O)(=O)c1sc(CC(C)C)cc1-c1ccc(Cn2c(CC)nc3c(C)cc(C)nc32)cc1 | inactive | inactive | inactive |  |
| C[C@H](NC(=O)/C(C#N)=C/c1ccc(O)c(O)c1)c1ccccc1 | inactive | inactive | inactive | -11% (inactive) |
| NC(N)=[N+]1CCc2ccccc2C1 | inactive | inactive | inactive | -3.89% (inactive) |
| OC[C@H]1O[C@H](n2cnc3c(N[C@H]4CCC[C@@H]4O)ncnc32)[C@H](O)[C@@H]1O | inactive | inactive | inactive | 20.9% (inactive) |
| NCCCNCCCCNCCCN | inactive | inactive | inactive | 28.9% (inactive) |
| O=C(O)CCC(=O)N1CCCC1C(=O)O (stereo not given) | inactive | inactive | inactive | -8.08% (inactive) |
| CC(=O)NNC(=O)N1Cc2ccccc2Oc2ccc(Cl)cc21 | inactive | inactive | inactive | 7.75% (inactive) |
| CC[C@H](NC(=O)c1c(C)c(-c2ccccc2)nc2ccccc12)c1ccccc1 | inactive | inactive | inactive | 5.87% (inactive) |

Source: PubChem BioAssay (NCATS)
